MCF10A rerep: DNA re-replication induction in MCF 10a cells. MCF 10A DNA re-replication, Hoechst nuclear intensity, 48 h. Potency, µM (series often up to 46.1 µM), inactives show at the highest dose activity, positive = re-replication, usual class: activators. 2.9% of 350,000 active; further: % of control where 0% means no effect; nearly all actives have a fitted effect of over 50% in size
KB-3-1 cytotox: KB-3-1 parental cell cytotoxicity; KB-3-1 viability, CellTiter-Glo ATP luminescence, 72 h; Potency, µM (top dose mostly 46.1 µM), hits mostly cytotoxic; 1.4% of 400,000 active; AID 1347075; further: on the % scale 0 is the no-effect control and ±100 the full control effect; nearly all actives have a fitted effect of over 60% in size
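Cytotoxicity in the drug-sensitive parental line KB-3-1 was scored as loss of CellTiter-Glo luminescence following 72 h incubation with compound. Values come from curve fitting of normalized concentration-response data.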
PTAP TSG101 blk: blocks PTAP/TSG101 interaction to inhibit HIV-1 budding | Q99816 | Fluorescence polarization, FITC-PTAP peptide / Tsg101 binding | Potency, µM (top dose mostly 115 µM), for inactives: top-dose activity change, negative = inhibition, hits mostly inhibitors | 340,000 tested, under 10 active | AID 493005; active means well fitted inhibition curve with a large enough effect in the main read-out, with a control signal flat, not every such curve was filed as active; inconclusive means small, poorly fitted or top-dose-only effect, or effect the other way, or a change in a side signal; inactive means no such curve, though single readings can be large or run the other way; further: % of control where 0% means no effect
Target sequence (Q99816 whole entry, looked up): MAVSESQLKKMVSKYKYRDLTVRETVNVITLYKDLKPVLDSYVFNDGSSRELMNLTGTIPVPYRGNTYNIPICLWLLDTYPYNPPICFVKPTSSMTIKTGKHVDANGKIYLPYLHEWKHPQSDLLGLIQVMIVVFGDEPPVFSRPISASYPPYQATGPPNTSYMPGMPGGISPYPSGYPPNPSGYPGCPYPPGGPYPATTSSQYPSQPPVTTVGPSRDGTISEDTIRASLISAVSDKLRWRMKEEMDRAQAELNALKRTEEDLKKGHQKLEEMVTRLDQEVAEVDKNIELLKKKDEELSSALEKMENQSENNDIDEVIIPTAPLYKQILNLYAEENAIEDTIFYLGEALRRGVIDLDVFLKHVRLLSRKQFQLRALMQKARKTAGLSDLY
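Compounds were pin-transferred onto Tsg101 binding domain (10 uM final) in HEPES pH 7.5 buffer, then FITC-PTAP peptide was added at 50 nM final. After 20 min at RT, polarization reported peptide displacement across a qHTS concentration series.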
SW480 rereplic: inducers of DNA re-replication in SW480 colon cancer cells; 1.8% of 340,000 active; SW480 DNA re-replication, Hoechst DNA content imaging, 48 h; Potency, µM (titrated, usually from 46.1 µM), for inactives: at the highest dose re-replication activation, actives largely listed as activators; further: % of control where 0% means no effect; nearly all actives have a fitted effect of over 55% in size
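Hoechst fluorescence of nuclei (405 nm excitation, 500-530 nm emission) measured by plate-scanning imager after 48 hr compound exposure at 37 C; re-replication scored as increased number of nuclei with elevated intensity.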
PINK1 expr mod: modulators of PINK1 expression; 0.2% of 410,000 active; Potency, µM (series often up to 76.6 µM), for the others: at the top dose activation (PINK1 increase), most hits filed as activators; PINK1 immunofluorescence, high-content cytometry, 24 h; active means well fitted activation curve with a large enough effect; inconclusive means small, poorly fitted or top-dose-only effect; cell line not stated here; further: % of control where 0% means no effect; nearly all actives have a fitted effect of over 65% in size
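PINK1 protein, normally rapidly degraded, was detected by immunofluorescence after 24 hour compound treatment of a stable cell line. Titration data (5 concentrations) came from laser-scanning cytometry, with CCCP-treated wells as controls.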
KB-V1 MDR tox: KB-V1 MDR subline cytotoxicity; Potency, µM (doses to about 46.1 µM), usual class: cytotoxic; 3.4% of 400,000 active; AID 1347076; KB-V1 MDR cells viability, CellTiter-Glo, 72 h; further: on the % scale 0 is the no-effect control and ±100 the full control effect; nearly all actives have a fitted effect of over 60% in size
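In this primary screen, KB-V1 cells overexpressing P-gp are incubated with library compounds (lowest to highest concentration) for 72 h at 37 degrees C before a luminescent ATP viability read.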
An asterisk follows results filed as active; ! = not active in a repeat; [ ] = remark or other dose. Sampled rows, rich in hits. Any-hit rate of the full collection: about 6.8%. Unless noted, the call rests on the fitted dose curve; in most records, active means well fitted curve in the direction sought with a large enough effect; inconclusive means small, poorly fitted or top-dose-only effect, or another doubt; inactive means no such curve, though single readings can be large; an effect the other way counts as inactive or inconclusive. Potency means the concentration at half of the fitted maximal effect.

What do the screens show for `CC(C)Cc1nc2oc3c(Cl)ncnc3c2c2c1CCCC2`?
MCF10A rerep: 29µM*; KB-3-1 cytotox: inactive; PTAP TSG101 blk: -1%; SW480 rereplic: 9%; PINK1 expr mod: -1%; KB-V1 MDR tox: inactive

What do the screens show for `COc1ccccc1N(CC(=O)NCCSCc1ccccc1)S(C)(=O)=O`?
MCF10A rerep: 3%; KB-3-1 cytotox: inactive; PTAP TSG101 blk: -9%; SW480 rereplic: 0%; PINK1 expr mod: 0%; KB-V1 MDR tox: inactive

Results for CCCCn1c(SCC(=O)NCCCOC)nc2c(sc3ccccc32)c1=O ?
PINK1 expr mod: 0%

Results for O=C(c1ccc(Cl)c(Cl)c1)c1cc(-c2ccccn2)c(N2CCOCC2)s1 ?
MCF10A rerep: 21µM*; KB-3-1 cytotox: inactive; PTAP TSG101 blk: 5%; SW480 rereplic: 22%; PINK1 expr mod: 0%; KB-V1 MDR tox: 4.1µM*

What do the screens show for `CCOC(=O)COc1ccccc1/C=C\[N+](=O)[O-]`?
MCF10A rerep: inconclusive; KB-3-1 cytotox: 9.2µM*; PTAP TSG101 blk: -9%; SW480 rereplic: 4.1µM*; PINK1 expr mod: -2%; KB-V1 MDR tox: 15µM*

Results for CCOc1ccc(CCNC(=O)c2cn(CC)c3ccc(S(=O)(=O)N4CCc5ccccc5C4)cc3c2=O)cc1OCC ?
KB-3-1 cytotox: inactive; PINK1 expr mod: 3%; KB-V1 MDR tox: inactive

Results for Cn1cnc([N+](=O)[O-])c1Sc1nc(N)nc2c1ncn2C1CC(O)C(CO)O1 (centres undefined) ?
MCF10A rerep: 2.1µM*; KB-3-1 cytotox: 3.7µM*; PTAP TSG101 blk: -2%; SW480 rereplic: 7.3µM*; PINK1 expr mod: -5%; KB-V1 MDR tox: 5.2µM*

What do the screens show for `CC(=O)OCC(=O)Nc1cc(S(=O)(=O)N2CCCCCC2)ccc1Cl`?
MCF10A rerep: -5%; KB-3-1 cytotox: inactive; PTAP TSG101 blk: -2%; SW480 rereplic: 13%; PINK1 expr mod: 0%; KB-V1 MDR tox: inactive

Results for Fc1ccc(-c2cn3cc(C(F)(F)F)cc(Cl)c3n2)cc1 ?
MCF10A rerep: inconclusive; KB-3-1 cytotox: inactive; PTAP TSG101 blk: -3%; SW480 rereplic: inconclusive; PINK1 expr mod: -5%; KB-V1 MDR tox: inactive

Results for CCN(CC(=O)Nc1c(F)cccc1F)C(=O)CCc1nc2cc(S(=O)(=O)N(C)C)ccc2n1CC ?
MCF10A rerep: 3%; KB-3-1 cytotox: inactive; PTAP TSG101 blk: 1%; SW480 rereplic: 3%; PINK1 expr mod: 0%; KB-V1 MDR tox: inactive

How did COc1ccc2[nH]c(=O)cc(C(=O)O)c2c1 do in these assays?
MCF10A rerep: -37%; KB-3-1 cytotox: inactive; PTAP TSG101 blk: -2%; SW480 rereplic: 9%; PINK1 expr mod: -1%; KB-V1 MDR tox: inactive

What do the screens show for `Cc1nc(S(=O)(=O)c2ccc(Cl)cc2)nc2c1CCC2`?
MCF10A rerep: 9%; KB-3-1 cytotox: inactive; PTAP TSG101 blk: -5%; SW480 rereplic: 10%; PINK1 expr mod: 2%; KB-V1 MDR tox: 15µM*

What do the screens show for `CCOC(=O)C1C(=O)CC(C)(O)C(C(=O)OCC)C1/C=C/c1ccccc1` (centres undefined)?
MCF10A rerep: 20%; KB-3-1 cytotox: inactive; PTAP TSG101 blk: -2%; SW480 rereplic: -168%; PINK1 expr mod: 8%; KB-V1 MDR tox: 18µM*

What do the screens show for `Cc1ccc2c(c1)sc1nc(-c3cc4cc(Cl)ccc4oc3=O)cn12`?
PINK1 expr mod: 0%

How did COc1ccc(Nc2nn3c(=O)c4cc5c(cc4nc3s2)OCO5)c(OC)c1 do in these assays?
KB-3-1 cytotox: inactive; PINK1 expr mod: 2%; KB-V1 MDR tox: inactive

How did Fc1c(F)c(F)c(/C=N/NC(=S)Nc2cccnc2)c(F)c1F do in these assays?
MCF10A rerep: 11µM*; KB-3-1 cytotox: inactive; PTAP TSG101 blk: 0%; SW480 rereplic: inconclusive; PINK1 expr mod: -2%; KB-V1 MDR tox: inactive

How did CCc1cc(Cn2nc(-c3ccccc3)cc2C(=O)NCC2CC2)on1 do in these assays?
MCF10A rerep: 0.15µM*; KB-3-1 cytotox: inactive; SW480 rereplic: -1%; PINK1 expr mod: 0%; KB-V1 MDR tox: inactive

What do the screens show for `Cc1ccc(C(=O)c2oc3ccccc3c2NC(=O)Cc2coc3c(C)c(C)ccc23)cc1`?
KB-3-1 cytotox: inactive; PINK1 expr mod: -1%; KB-V1 MDR tox: inconclusive

What do the screens show for `CC(NC(=O)Cn1ccc2cc(S(=O)(=O)N3CCCCCC3)ccc21)c1ccccc1` (centres undefined)?
KB-3-1 cytotox: inactive; PINK1 expr mod: 0%; KB-V1 MDR tox: inactive

Results for Cc1cc(C(=O)COc2cccc3cccnc23)c(C)n1C ?
MCF10A rerep: -1%; KB-3-1 cytotox: inactive; PTAP TSG101 blk: -21%; SW480 rereplic: 2%; PINK1 expr mod: 16%; KB-V1 MDR tox: 16µM*

What do the screens show for `c1ccc(CSc2nnc(-c3cccs3)n2Cc2ccco2)cc1`?
MCF10A rerep: 14%; KB-3-1 cytotox: inconclusive; PTAP TSG101 blk: -6%; SW480 rereplic: -6%; PINK1 expr mod: 0%; KB-V1 MDR tox: inconclusive

Results for COC(=O)Cn1c(=O)c(C(=O)CCl)c(N)n(Cc2ccccc2)c1=O ?
MCF10A rerep: 5.2µM*; KB-3-1 cytotox: 13µM*; PTAP TSG101 blk: 0%; SW480 rereplic: inconclusive; PINK1 expr mod: 0%; KB-V1 MDR tox: inconclusive

What do the screens show for `COC(=O)c1ccccc1NC(=O)c1nc(S(=O)(=O)Cc2cccc(C)c2)ncc1Cl`?
PINK1 expr mod: 1%

What do the screens show for `Cc1ccc(C)c(NC(=O)CSc2nc(N)c(NC(=O)c3cccs3)c(=O)[nH]2)c1`?
MCF10A rerep: 1%; KB-3-1 cytotox: inactive; PTAP TSG101 blk: -11%; SW480 rereplic: -9%; PINK1 expr mod: 3%; KB-V1 MDR tox: inactive

How did Cc1cccc(NC(=O)CSc2nc3ccccc3nc2N2CCCC2)c1 do in these assays?
MCF10A rerep: 21µM*; KB-3-1 cytotox: inconclusive; PTAP TSG101 blk: 0%; SW480 rereplic: 25%; PINK1 expr mod: 0%; KB-V1 MDR tox: inconclusive

What do the screens show for `COCCCN=C1NN=C(c2cc(C)n(Cc3ccco3)c2C)CS1`?
MCF10A rerep: inconclusive; KB-3-1 cytotox: inconclusive; PTAP TSG101 blk: -2%; SW480 rereplic: 5.8µM*; PINK1 expr mod: 9%; KB-V1 MDR tox: inconclusive

What do the screens show for `COc1cc2c(cc1OC)C(c1ccc(SC)cc1)CC(=O)N2` (centres undefined)?
MCF10A rerep: 4.6µM*; KB-3-1 cytotox: inactive; PTAP TSG101 blk: -5%; SW480 rereplic: -36%; PINK1 expr mod: 0%; KB-V1 MDR tox: inactive
